# Read-outs that look alike come from different tables or passages of the source.
# Columns and labels:
# Conditions in all cases: read-out: apparent Kd, n = 1
# AAK1 = tested on: AAK1; design: species or system human, MV4-11 + K-562 + COLO205 + SK-N-BE2 + OVCAR-8
# CLK1 = tested on: CLK1; design: species or system human, MV4-11 + K-562 + COLO205 + SK-N-BE2 + OVCAR-8
# CLK4 = tested on: CLK4; design: species or system human, MV4-11 + K-562 + COLO205 + SK-N-BE2 + OVCAR-8
# CSNK2A1;CSNK2A3 = tested on: CSNK2A1;CSNK2A3; design: species or system human, MV4-11 + K-562 + COLO205 + SK-N-BE2 + OVCAR-8
# CSNK2A2 = tested on: CSNK2A2; design: species or system human, MV4-11 + K-562 + COLO205 + SK-N-BE2 + OVCAR-8
# GAK = tested on: GAK; design: species or system human, MV4-11 + K-562 + COLO205 + SK-N-BE2 + OVCAR-8
# GSK3A = tested on: GSK3A; design: species or system human, MV4-11 + K-562 + COLO205 + SK-N-BE2 + OVCAR-8
# GSK3B = tested on: GSK3B; design: species or system human, MV4-11 + K-562 + COLO205 + SK-N-BE2 + OVCAR-8
# MELK = tested on: MELK; design: species or system human, MV4-11 + K-562 + COLO205 + SK-N-BE2 + OVCAR-8
# NUAK1 = tested on: NUAK1; design: species or system human, MV4-11 + K-562 + COLO205 + SK-N-BE2 + OVCAR-8
# PAK4 = tested on: PAK4; design: species or system human, MV4-11 + K-562 + COLO205 + SK-N-BE2 + OVCAR-8
# PKN1 = tested on: PKN1; design: species or system human, MV4-11 + K-562 + COLO205 + SK-N-BE2 + OVCAR-8
# PKN3 = tested on: PKN3; design: species or system human, MV4-11 + K-562 + COLO205 + SK-N-BE2 + OVCAR-8
# PRKAG1 = tested on: PRKAG1; design: species or system human, MV4-11 + K-562 + COLO205 + SK-N-BE2 + OVCAR-8
# Q6ZSR9 = Q6ZSR9 (human, UniProt Q6ZSR9); design: species or system MV4-11 + K-562 + COLO205 + SK-N-BE2 + OVCAR-8
# RET = tested on: RET; design: species or system human, MV4-11 + K-562 + COLO205 + SK-N-BE2 + OVCAR-8
# SIK2 = tested on: SIK2; design: species or system human, MV4-11 + K-562 + COLO205 + SK-N-BE2 + OVCAR-8
# BMP2K = tested on: BMP2K; design: species or system human, MV4-11 + K-562 + COLO205 + SK-N-BE2 + OVCAR-8
# FLT4 = tested on: FLT4; design: species or system human, MV4-11 + K-562 + COLO205 + SK-N-BE2 + OVCAR-8
# [1] = compound concentrations:100 nM and 1000 nM (sheet 'Samples')
# Sequence of Q6ZSR9 (Q6ZSR9 whole entry, looked up): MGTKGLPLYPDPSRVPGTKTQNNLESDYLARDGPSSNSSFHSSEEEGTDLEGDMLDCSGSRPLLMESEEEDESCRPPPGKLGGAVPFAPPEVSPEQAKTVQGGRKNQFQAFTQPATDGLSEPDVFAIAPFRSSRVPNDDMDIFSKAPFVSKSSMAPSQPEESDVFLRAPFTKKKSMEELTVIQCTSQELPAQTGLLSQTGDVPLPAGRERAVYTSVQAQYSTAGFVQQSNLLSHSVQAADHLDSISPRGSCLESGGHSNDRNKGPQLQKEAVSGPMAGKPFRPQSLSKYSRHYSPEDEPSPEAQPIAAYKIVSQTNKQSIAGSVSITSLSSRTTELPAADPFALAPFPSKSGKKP
smiles,measurement,setting,value
CN(c1ccc(NC(=O)Nc2cccc(Cl)c2)cc1)c1ccnc(N)n1.Cl [GW830707A],potency estimated from few doses,"AAK1; compound concentrations: 100 nM and 1000 nM (sheet 'Samples'), CATDS: 1.09630092870236E-2",1150 nM
same,potency estimated from few doses,"CLK1; compound concentrations: 100 nM and 1000 nM (sheet 'Samples'), CATDS: 2.1787512742807501E-2",42 nM
same,potency estimated from few doses,"CLK4; compound concentrations: 100 nM and 1000 nM (sheet 'Samples'), CATDS: 1.6953828831644601E-2",90.4 nM
same,potency estimated from few doses,"CSNK2A1;CSNK2A3; compound concentrations: 100 nM and 1000 nM (sheet 'Samples'), CATDS: 1.0372533520716E-2",1990 nM
same,potency estimated from few doses,"CSNK2A2; compound concentrations: 100 nM and 1000 nM (sheet 'Samples'), CATDS: 1.04920498001006E-2",1760 nM
same,potency estimated from few doses,"GAK; compound concentrations: 100 nM and 1000 nM (sheet 'Samples'), CATDS: 2.5195285382478599E-2",29.6 nM
same,potency estimated from few doses,"GSK3A; compound concentrations: 100 nM and 1000 nM (sheet 'Samples'), CATDS: 2.1035735190854499E-2",46.1 nM
same,potency estimated from few doses,"GSK3B; compound concentrations: 100 nM and 1000 nM (sheet 'Samples'), CATDS: 1.8960420623414999E-2",62.2 nM
same,potency estimated from few doses,"MELK; compound concentrations: 100 nM and 1000 nM (sheet 'Samples'), CATDS: 1.02944782662895E-2",2160 nM
same,potency estimated from few doses,"NUAK1; compound concentrations: 100 nM and 1000 nM (sheet 'Samples'), CATDS: 1.06533204099584E-2",1510 nM
same,potency estimated from few doses,"PAK4; compound concentrations: 100 nM and 1000 nM (sheet 'Samples'), CATDS: 1.12669730748303E-2",911 nM
same,potency estimated from few doses,"PKN1; compound concentrations: 100 nM and 1000 nM (sheet 'Samples'), CATDS: 1.22442733693101E-2",482 nM
same,potency estimated from few doses,"PKN3; compound concentrations: 100 nM and 1000 nM (sheet 'Samples'), CATDS: 1.09744327233877E-2",1140 nM
same,potency estimated from few doses,"PRKAG1; compound concentrations: 100 nM and 1000 nM (sheet 'Samples'), CATDS: 2.2358938635015799E-2",39.4 nM
same,potency estimated from few doses,"Q6ZSR9; compound concentrations: 100 nM and 1000 nM (sheet 'Samples'), CATDS: 1.11912324380908E-2",964 nM
same,potency estimated from few doses,"RET; compound concentrations: 100 nM and 1000 nM (sheet 'Samples'), CATDS: 1.6938963358117499E-2",90.7 nM
same,potency estimated from few doses,"SIK2; compound concentrations: 100 nM and 1000 nM (sheet 'Samples'), CATDS: 1.7275561883006999E-2",84.5 nM
Clc1cc(Cl)cc(Nc2ccnc(Nc3cc(Cl)cc(Cl)c3)n2)c1 [GSK175726A],potency estimated from few doses,"AAK1; compound concentrations: 100 nM and 1000 nM (sheet 'Samples'), CATDS: 1.17801193164304E-2",460 nM
same,potency estimated from few doses,"BMP2K; compound concentrations: 100 nM and 1000 nM (sheet 'Samples'), CATDS: 9.0184479884945195E-3",1240 nM
same,potency estimated from few doses,"CLK1; compound concentrations: 100 nM and 1000 nM (sheet 'Samples'), CATDS: 2.2055974074076602E-2",111 nM
same,potency estimated from few doses,"CLK4; compound concentrations: 100 nM and 1000 nM (sheet 'Samples'), CATDS: 1.3138431378969501E-2",338 nM
same,potency estimated from few doses,"CSNK2A1;CSNK2A3; compound concentrations: 100 nM and 1000 nM (sheet 'Samples'), CATDS: 1.0484195430571001E-2",672 nM
same,potency estimated from few doses,"CSNK2A2; compound concentrations: 100 nM and 1000 nM (sheet 'Samples'), CATDS: 1.04904160104555E-2",671 nM
same,potency estimated from few doses,"FLT4; compound concentrations: 100 nM and 1000 nM (sheet 'Samples'), CATDS: 8.8646184270887406E-3",1350 nM
same,potency estimated from few doses,"GAK; compound concentrations: 100 nM and 1000 nM (sheet 'Samples'), CATDS: 2.44642148870544E-2",92.1 nM
same,potency estimated from few doses,"GSK3A; compound concentrations: 100 nM and 1000 nM (sheet 'Samples'), CATDS: 1.64548846246832E-2",197 nM
same,potency estimated from few doses,"GSK3B; compound concentrations: 100 nM and 1000 nM (sheet 'Samples'), CATDS: 1.50283486353895E-2",242 nM
same,potency estimated from few doses,"MELK; compound concentrations: 100 nM and 1000 nM (sheet 'Samples'), CATDS: 8.4068419636258301E-3",1790 nM
same,potency estimated from few doses,"NUAK1; compound concentrations: 100 nM and 1000 nM (sheet 'Samples'), CATDS: 1.3178024386402599E-2",335 nM
same,potency estimated from few doses,"PAK4; compound concentrations: 100 nM and 1000 nM (sheet 'Samples'), CATDS: 1.1864346361446201E-2",450 nM
same,potency estimated from few doses,"PKN1; compound concentrations: 100 nM and 1000 nM (sheet 'Samples'), CATDS: 8.1278223120285105E-3",2200 nM
same,potency estimated from few doses,"PKN3; compound concentrations: 100 nM and 1000 nM (sheet 'Samples'), CATDS: 9.6016767734474606E-3",940 nM
same,potency estimated from few doses,"PRKAG1; compound concentrations: 100 nM and 1000 nM (sheet 'Samples'), CATDS: 2.2079366714636301E-2",110 nM
same,potency estimated from few doses,"Q6ZSR9; compound concentrations: 100 nM and 1000 nM (sheet 'Samples'), CATDS: 1.1627061095110299E-2",479 nM
same,potency estimated from few doses,"RET; compound concentrations: 100 nM and 1000 nM (sheet 'Samples'), CATDS: 1.2674098851270001E-2",373 nM
same,potency estimated from few doses,"SIK2; compound concentrations: 100 nM and 1000 nM (sheet 'Samples'), CATDS: 1.3915634821930201E-2",291 nM
CN1C[C@@H]2Cn3c(c(C4=C(c5cn(C)c6ccccc56)C(=O)NC4=O)c4ccccc43)C[C@H]2C1.Cl [RO0320234-001],potency estimated from few doses,AAK1; [1],403 nM
same,potency estimated from few doses,BMP2K; [1],933 nM
same,potency estimated from few doses,CLK1; [1],162 nM
same,potency estimated from few doses,CLK4; [1],500 nM
same,potency estimated from few doses,CSNK2A1;CSNK2A3; [1],836 nM
same,potency estimated from few doses,CSNK2A2; [1],784 nM
same,potency estimated from few doses,FLT4; [1],878 nM
same,potency estimated from few doses,GAK; [1],186 nM
same,potency estimated from few doses,GSK3A; [1],99 nM
same,potency estimated from few doses,GSK3B; [1],50.7 nM
same,potency estimated from few doses,PAK4; [1],558 nM
same,potency estimated from few doses,PKN1; [1],1970 nM
same,potency estimated from few doses,PKN3; [1],1500 nM
same,potency estimated from few doses,PRKAG1; [1],352 nM
same,potency estimated from few doses,Q6ZSR9; [1],533 nM
same,potency estimated from few doses,RET; [1],371 nM
same,potency estimated from few doses,SIK2; [1],230 nM
CNC(=O)c1ccccc1Nc1nc(Nc2ccc(N3CCOCC3)cc2)ncc1Cl.Cl [GSK1576028A],potency estimated from few doses,AAK1; [1],142 nM
same,potency estimated from few doses,BMP2K; [1],1140 nM
same,potency estimated from few doses,CLK1; [1],260 nM
same,potency estimated from few doses,CLK4; [1],321 nM
same,potency estimated from few doses,CSNK2A1;CSNK2A3; [1],59.3 nM
same,potency estimated from few doses,CSNK2A2; [1],24.4 nM
same,potency estimated from few doses,FLT4; [1],309 nM
same,potency estimated from few doses,GAK; [1],90.3 nM
same,potency estimated from few doses,MELK; [1],2220 nM
same,potency estimated from few doses,NUAK1; [1],92.2 nM
same,potency estimated from few doses,PRKAG1; [1],461 nM
same,potency estimated from few doses,Q6ZSR9; [1],116 nM
same,potency estimated from few doses,RET; [1],93.9 nM
same,potency estimated from few doses,SIK2; [1],611 nM
Cc1ccc2c(-c3ccncc3)c(-c3ccc(F)cc3)nn2c1.Cl [GW461484A],potency estimated from few doses,AAK1; [1],767 nM
same,potency estimated from few doses,BMP2K; [1],1900 nM
same,potency estimated from few doses,CLK1; [1],548 nM
same,potency estimated from few doses,CSNK2A1;CSNK2A3; [1],1550 nM
same,potency estimated from few doses,CSNK2A2; [1],2220 nM
same,potency estimated from few doses,FLT4; [1],1320 nM
same,potency estimated from few doses,GAK; [1],319 nM
same,potency estimated from few doses,GSK3A; [1],434 nM
same,potency estimated from few doses,GSK3B; [1],493 nM
same,potency estimated from few doses,NUAK1; [1],1590 nM
same,potency estimated from few doses,PAK4; [1],888 nM
same,potency estimated from few doses,PKN1; [1],2010 nM
same,potency estimated from few doses,PKN3; [1],1390 nM
same,potency estimated from few doses,PRKAG1; [1],560 nM
same,potency estimated from few doses,Q6ZSR9; [1],942 nM
same,potency estimated from few doses,RET; [1],683 nM
same,potency estimated from few doses,SIK2; [1],696 nM

# Reference: paper PMC11062922 (Nature Chemical Biology, 2023)
